Sampled rows, rich in hits. Any-hit rate of the full collection: about 1.9%.
RXFP1 antagonist: antagonists of human relaxin receptor RXFP1; 350,000 tested, 0.59% active; activity change, negative = inhibition, % at 57.5 µM; Q9HBX9; AID 1259400; HEK293-RXFP1, relaxin-stimulated cAMP HTRF, 30 min; active compounds read low;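 active means activity change of -60% or lower, but not beyond a set lower limit; inconclusive means change between -60% and -40%, or beyond the set limit; inactive means change above -40%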; further: on the % scale 0 is the no-effect control and ±100 the full control effect
IL-2 act: activates IL-2 in a cell-based reporter assay. IL-2 activation reporter assay, cell-based qHTS; stimulated with anti-CD3/CD4/CD28 beads; in transgenic mouse T cells. activation, % (series mostly up to about 46 µM). 360,000 tested, 0.065% active. AID 652025; in the data active means activation above about 50%; inconclusive means mostly about 30% to 49%; further: 0% is about no effect
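Using fluorescent plate cytometry, EGFP and DsRed are detected in transgenic mouse T cells stimulated 18 h at 37 degrees C with antibody-coated beads after 60 min compound pretreatment.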
BRCA1 expr act: activators of BRCA1 expression; MCF7-BRCA1-FFLuc reporter, luminescence, 48 h; response scale: scaled: vehicle 0%, 10 µM genistein 100%; 380,000 tested, 1.1% active; Potency, µM (doses to about 46.1 µM), without a hit: at the highest dose activation, usual class: activators; AID 624202; further: potency means the concentration at half of the fitted maximal effect; nearly all actives have a fitted effect of over 80% in size
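MCF7-BRCA1-FFLuc, 2000 cells/well; 2 h attach, 37 °C/5% CO2; compound 48 h; luciferase substrate 15 min; luminescence end-point. Norm. to genistein 10 microM max activation and DMSO; concentration-response curves fitted.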
RXFP1 agonist: activates the human relaxin receptor RXFP1; AID 2676; Potency, µM (highest dose often 57.5 µM), without a hit: top-dose activation, usual class: activators; 370,000 tested, 0.3% active; HEK293T-RXFP1 cAMP TR-FRET, 30 min; response scale: percent of porcine relaxin response, buffer zero; Q9HBX9; further: potency means the concentration at half of the fitted maximal effect; on the % scale 0 is the no-effect control and ±100 the full control effect; nearly all actives have a fitted effect of over 60% in size
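cAMP rise read by TR-FRET after 30 min, 37C compound exposure (up to 58 uM) in RXFP1-transfected HEK293 cells with Ro 20174 present. EC50 from Hill-equation fits, with 29 nM porcine relaxin as 100% and buffer as basal.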
Giardia killer: Giardia lamblia killing; Giardia lamblia trophozoite viability; activity change, % at 7.66 µM, hits read low; 340,000 tested, 0.15% active; in the data active means activity change below about -80%; inconclusive means between about -30% and that limit;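 further: parasites exposed to compound for two days anaerobically before the ATP read; on the % scale 0 is the no-effect control and ±100 the full control effect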
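Trophozoite viability was measured as ATP-dependent luminescence, read 15-30 min after reagent addition. Before that, parasites at 100 cells/well were exposed to compounds for 48 h, anaerobically, at 37 deg C.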
NPSR antagonist: blocks cAMP signaling of the human neuropeptide S receptor | Q6W5P4 | CHO-NPSR cells, cAMP TR-FRET, antagonist mode | Potency, µM (top dose mostly 38.3 µM), for the others: top-dose activity change, negative = inhibition, most hits filed as inhibitors | 220,000 tested, 1% active; further: potency means the concentration at half of the fitted maximal effect; on the % scale 0 is the no-effect control and ±100 the full control effect; nearly all actives have a fitted effect of over 50% in size
Target sequence (Q6W5P4 whole entry, looked up): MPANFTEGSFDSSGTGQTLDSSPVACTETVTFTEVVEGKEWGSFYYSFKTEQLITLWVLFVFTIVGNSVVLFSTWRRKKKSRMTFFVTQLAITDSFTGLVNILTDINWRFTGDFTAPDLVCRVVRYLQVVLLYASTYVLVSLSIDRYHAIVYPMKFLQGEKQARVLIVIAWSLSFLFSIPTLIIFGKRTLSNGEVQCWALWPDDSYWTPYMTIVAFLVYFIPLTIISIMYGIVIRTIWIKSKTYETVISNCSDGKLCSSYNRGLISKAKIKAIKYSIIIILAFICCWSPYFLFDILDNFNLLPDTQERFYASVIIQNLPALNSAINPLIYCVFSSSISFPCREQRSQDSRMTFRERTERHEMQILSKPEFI
Active calls of the source: *; i = inactive; u = inconclusive; x = no result given; [ ] = remark or other dose. Unless noted, the call rests on the fitted dose curve; in most records, active means well fitted curve in the direction sought with a large enough effect; inconclusive means small, poorly fitted or top-dose-only effect, or another doubt; inactive means no such curve, though single readings can be large; an effect the other way counts as inactive or inconclusive.

SMILES | RXFP1 antagonist | IL-2 act | BRCA1 expr act | RXFP1 agonist | Giardia killer | NPSR antagonist
CC(=O)Nc1ccccc1-c1nnn(CC(=O)Nc2ccc3c(c2)OCCO3)n1 | -9.5 | 0.7 | -19.9% | 0.6% | -10.4 | 11.1%
O=C(c1ccco1)N1CCNCC1 | 15.7 | x | x | x | x | x
O=C(Nc1ccon1)c1ccc(N2CCCCC2)c([N+](=O)[O-])c1 | -11.5 | -1.1 | 12.6µM* | -0.9% | -11.5 | -16.3%
Oc1ccccc1C=NN=Cc1c(O)ccc2ccccc12 | -3.1 | 51.7* | -58.8% | x | -1.0 | x
CC(C)c1ccc(C(O)Cc2nc3ccccc3n2C)cc1 (configuration not stated) | -11.9 | -1.6 | u | -4.3% | -1.8 | 0.9%
COCC(C)N1C(=O)Cc2c1nc(N)c1c(N)nc(N3CCN(c4ccccc4F)CC3)c(C#N)c21 (configuration not stated) | -60.1* | -1.3 | -56.0% | 18.6% | 23.2 | -29.3%
O=C(Nc1cccc([N+](=O)[O-])c1)c1ccc2c(c1)OCCO2 | x | -2.7 | 12.6µM* | 1.1% | -16.5 | 5.5%
CCOC(=O)c1cnc(Nc2nc3ccccc3o2)nc1C | 12.3 | -2.0 | -78.1% | 3.0% | u | -12.6%[46.1 µM]
Nc1nc(-c2cccc(F)c2)cs1 | -0.6 | -0.5 | 11.2µM* | -0.3% | -8.6 | -7.6%
O=C1c2[nH]nc(-c3ccccc3O)c2C(c2cccc(OCc3ccccc3)c2)N1CCCO (configuration not stated) | -64.1* | x | x | 1.8% | x | x
COc1ccc(-c2nc(SC)n(S(=O)(=O)c3ccccc3)n2)cc1 | 3.9 | -2.9 | 10µM* | 0.8% | -10.9 | -5.9%[7.67 µM]
COc1ccccc1NC(=O)CSc1nnc(-c2ccoc2C)o1 | 1.7 | 0.1 | 7.94µM* | 0.2% | 7.9 | x
COc1ccc(CNC(=O)CN2CCN(C(c3ccccc3)c3ccccc3)CC2)cc1 | -24.7 | -1.6 | -29.8% | 0.6% | 13.4 | -52.3%
C(#Cc1ccccc1)Cn1nnc2ccccc21 | 8.5 | -0.5 | 12.6µM* | 2.0% | -12.8 | 1.4%[46.1 µM]
Cc1cc(C(F)(F)F)nn1-c1nc(-c2ccccc2)cc(C(F)(F)F)n1 | -33.5 | x | x | -0.5% | x | x
C[N+](C)(C)CCC(=O)c1cccc2ccccc12 | x | x | x | x | x | 31.6µM*
O=C(Nc1ccccc1)Nc1cc(OCC(F)(F)F)cc(OCC(F)(F)F)c1 | -72.2* | -6.6 | -98.9% | -0.2% | 10.1 | u
c1ccc(-n2nnc(-c3nccs3)n2)cc1 | x | 0.1 | 2.82µM* | x | -11.0 | x
CC(OC(=O)c1ccc(O)cc1)C(=O)Nc1nc(-c2ccccc2)cs1 (configuration not stated) | -85.0* | 7.8 | 8.5% | -0.2% | 27.7 | x
COc1ccccc1NC(=O)Cn1c(=O)n(Cc2ccco2)c(=O)c2oc3ccccc3c21 | -11.4 | x | x | -1.4% | x | x
O=C1C[C@H]2[C@H](CO)[C@@H](OC(=O)c3ccc(-c4ccccc4)cc3)C[C@H]2O1 | -22.2 | -1.1 | 12.6µM* | 3.3% | 34.5 | 16.9%
CCOc1ccc(NC(=O)c2nc(S(=O)(=O)Cc3ccc(F)cc3)ncc2Cl)cc1 | x | x | -65.4% | x | x | x
C=CCn1c(O)c(C=Nc2ccccc2)sc1=S | -6.2 | -0.3 | u | -0.4% | -1.2 | 17.2%
OC(C[n+]1ccccc1Cl)c1ccccc1 (configuration not stated) | x | x | 16.8% | x | x | x
CCOC(=O)c1cccc(NC(=O)c2ncoc2-c2ccco2)c1 | x | x | 0.0% | 5.2% | x | x
SMILES | RXFP1 antagonist | IL-2 act | BRCA1 expr act | RXFP1 agonist | Giardia killer | NPSR antagonist
CCN(CC)CCOC(=O)c1ccc(NC(=O)/C=C/c2cccs2)cc1 | 1.8 | 1.0 | -0.4% | 1.7% | 4.1 | -19.4%
O=C(N/N=C/c1ccco1)c1cc(-c2cccc3ccccc23)n[nH]1 | -12.7 | -0.8 | -3.3% | 0.7% | 9.4 | -28.0%[46.1 µM]
N=C1Sc2ccccc2C2=NCCCN12 | x | x | x | x | x | -8.6%[46.1 µM]
COC(C(=O)C(O)C(C)O)C1Cc2cc3cc(OC4CC(OC5CC(O)C(O)C(C)O5)C(O)C(C)O4)c(C)c(O)c3c(O)c2C(=O)C1OC1CC(OC2CC(OC3CC(C)(O)C(O)C(C)O3)C(O)C(C)O2)C(O)C(C)O1 (configuration not stated) | x | x | -59.5% | x | x | x
Cc1ccc([N+](=O)[O-])cc1N=Nc1c(-c2ccc([N+](=O)[O-])cc2)[nH]n(C(N)=S)c1=O | -6.0 | -0.7 | -78.6% | 0.0% | 6.4 | 10µM*
O=C(NC(=S)Nc1ccccc1[N+](=O)[O-])c1ccccc1Cl | 7.7 | 1.7 | 12.6µM* | -6.1% | u | -13.2%
CCCCCCCCCCCCCCC[C@H](O)[C@@H](N)CO | 5.7 | x | x | x | x | x
Cc1ccc(CNC(=O)c2ccc3c(c2)NC(=O)C(N2CCOCC2)S3)cc1 (configuration not stated) | -61.7* | -0.7 | -20.5% | 0.5% | 43.2 | -5.0%
CC(C)NC(=O)c1ccc(C=O)cc1 | 15.3 | x | x | x | x | x
O=C(CNC(=O)C1CCCCC1)OCCOc1ccccc1 | x | x | 3.8% | x | 9.1 | x
Oc1ccc(/C=N/N(Cc2ccccc2)c2ccccc2)c(O)c1O | -92.4* | -3.9 | -39.2% | -0.6% | 8.8 | -22.6%
Cc1c(C(=O)N(Cc2ccco2)Cc2ccccc2Cl)oc2ccc(F)cc12 | x | x | -20.9% | -0.9% | x | x
O=S(=O)(c1ccc(Cl)cc1)N1CCN(c2nc(Nc3cc(Cl)ccc3O)nc3ccccc23)CC1 | x | x | -3.8%[36.9 µM] | x | i | x
Cc1ccc(C)c(OCC(O)CN2CCC(Cc3ccccc3)CC2)c1 (configuration not stated) | -69.6* | -1.1 | -78.8% | 2.3% | -15.1 | x
CC(=O)N1CC(=O)N=C1SCC(=O)Nc1nc(-c2ccccc2)c(-c2ccccc2)s1 | -86.4* | -0.7 | -37.8% | 1.3% | 12.7 | 10µM*
COc1cccc(-c2ccc(-c3noc(-c4ccccc4F)n3)c(OC)n2)c1 | -12.6 | 0.5 | 10µM* | 3.0% | 16.9 | -12.8%[46.1 µM]
O=C(Nc1ccc(Nc2ccccc2)cc1)c1ccco1 | -80.5* | 0.1 | u | -1.8% | 13.9 | -16.5%[46.1 µM]
O=C(Nc1ccc2ccccc2c1)c1nc(S(=O)(=O)Cc2ccccc2F)ncc1Cl | x | x | -61.1% | x | x | x
CC1CCC(NC(=O)c2ccc3nc[nH]c3c2)CC1 (configuration not stated) | -0.3 | 1.5 | 11.2µM* | 2.7% | -3.2 | -5.1%[46.1 µM]
CC(C)(C)NCC(O)COc1ccccc1OCC1CCCO1 (configuration not stated) | -7.5 | x | x | x | x | x
O=C(Nc1ccc2c(c1)OCCO2)C(=O)c1c[nH]c2ccccc12 | -20.4 | -3.8 | 16.8% | 2.2% | u | x
O=C1NCN(c2ccccc2)C12CCN(CCCC(c1ccc(F)cc1)c1ccc(F)cc1)CC2 | u | -0.6 | 4.5% | -0.5% | -4.2 | 12.6µM*
O=c1c2ccccc2nnn1-c1ccc(Br)cc1 | 3.2 | -0.8 | 4.47µM* | 0.3% | -8.8 | -8.9%
CCc1sc(C(=O)Nc2ccc3c(c2)OCO3)cc1C | -62.9* | 0.8 | u | x | -3.1 | x
